Among the data in PMC7862700, “An all-to-all approach to the identification of sequence-specific readers for epigenetic DNA modifications on cytosine” are binding signal values, retold here.

Holding throughout (experiment): DAPPL (digital affinity profiling via proximity ligation, sequencing); 10 mM Tris-HCl pH 7.5, 50 mM NaCl, 1 mM DTT, 4% glycerol, room temperature, 30 min; GST-TFs on glutathione beads, 16-mer random dsDNA library, 0.1% formaldehyde crosslink after washing; high values mean tight binding
One experiment deals with T1, FEV (Homo sapiens, UniProt Q99581 1-238).
T1 sequence: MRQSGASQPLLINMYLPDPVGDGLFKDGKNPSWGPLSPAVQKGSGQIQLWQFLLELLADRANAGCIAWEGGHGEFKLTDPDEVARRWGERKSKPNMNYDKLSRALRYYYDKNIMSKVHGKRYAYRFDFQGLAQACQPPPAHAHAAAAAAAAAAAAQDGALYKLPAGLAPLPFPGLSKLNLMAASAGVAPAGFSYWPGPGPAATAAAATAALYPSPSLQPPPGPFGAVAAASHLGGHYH
The settings on record: protein: recombinant; tags: N-terminal GST; dsDNA, one strand shown. In a few lines: (§1)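 Pools were built from human transcription factors expressed in yeast as GST fusions, captured on glutathione beads and DNA-barcoded, along with a tag-only sample. Incubation with 200 nmole of a 16-mer random double-stranded DNA library lasted 30 min at room temperature in Tris/NaCl/DTT/glycerol buffer, and was followed by washing, 0.1% formaldehyde crosslinking, proximity ligation, PCR amplification and Illumina NextSeq500 sequencing. Binding signal is the quotient of each hexamer's read frequency for a factor and its frequency for the tag-only sample.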

The target in another experiment is ETV5 (Homo sapiens, UniProt P41161 1-510). The following applies: protein: recombinant; tags: N-terminal GST; dsDNA, one strand shown. In a few lines: as §1
Chain of ETV5 (P41161 whole entry): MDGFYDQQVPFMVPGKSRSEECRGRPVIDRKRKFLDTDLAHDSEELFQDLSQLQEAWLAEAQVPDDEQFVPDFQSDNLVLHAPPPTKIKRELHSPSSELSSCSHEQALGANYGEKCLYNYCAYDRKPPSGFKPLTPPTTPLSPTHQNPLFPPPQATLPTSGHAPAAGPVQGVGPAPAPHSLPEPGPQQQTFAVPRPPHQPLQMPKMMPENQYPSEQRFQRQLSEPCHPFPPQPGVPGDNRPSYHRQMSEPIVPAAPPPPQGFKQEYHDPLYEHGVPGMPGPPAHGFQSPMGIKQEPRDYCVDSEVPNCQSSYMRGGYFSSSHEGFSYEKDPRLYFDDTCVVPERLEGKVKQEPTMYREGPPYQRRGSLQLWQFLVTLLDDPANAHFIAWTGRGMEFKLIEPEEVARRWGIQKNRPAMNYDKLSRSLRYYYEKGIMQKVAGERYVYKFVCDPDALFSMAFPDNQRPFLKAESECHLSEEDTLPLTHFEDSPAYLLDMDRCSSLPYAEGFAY
Another experiment concerns the target HSF1 (Homo sapiens, UniProt Q00613 1-529). The following applies: protein: recombinant; tags: N-terminal GST; chain copies: 3; dsDNA, one strand shown. In a few lines: as §1
In the next experiment the target is T2, SPIC (Homo sapiens, UniProt Q8N5J4 1-248).
T2 sequence: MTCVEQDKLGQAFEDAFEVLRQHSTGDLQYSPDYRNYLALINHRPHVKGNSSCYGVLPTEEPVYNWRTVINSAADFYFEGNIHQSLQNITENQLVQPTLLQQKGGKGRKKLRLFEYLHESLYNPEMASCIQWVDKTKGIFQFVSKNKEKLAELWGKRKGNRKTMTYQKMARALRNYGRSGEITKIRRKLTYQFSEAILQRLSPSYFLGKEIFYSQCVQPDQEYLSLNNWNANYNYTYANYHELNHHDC
The settings on record: protein: recombinant; tags: N-terminal GST; dsDNA, one strand shown. The procedure, abridged:
as §1

A further experiment deals with ELF4 (Homo sapiens, UniProt Q99607 1-663). The following applies: protein: recombinant; tags: N-terminal GST; dsDNA, one strand shown. The procedure, abridged: as §1
Chain of ELF4 (Q99607 whole entry): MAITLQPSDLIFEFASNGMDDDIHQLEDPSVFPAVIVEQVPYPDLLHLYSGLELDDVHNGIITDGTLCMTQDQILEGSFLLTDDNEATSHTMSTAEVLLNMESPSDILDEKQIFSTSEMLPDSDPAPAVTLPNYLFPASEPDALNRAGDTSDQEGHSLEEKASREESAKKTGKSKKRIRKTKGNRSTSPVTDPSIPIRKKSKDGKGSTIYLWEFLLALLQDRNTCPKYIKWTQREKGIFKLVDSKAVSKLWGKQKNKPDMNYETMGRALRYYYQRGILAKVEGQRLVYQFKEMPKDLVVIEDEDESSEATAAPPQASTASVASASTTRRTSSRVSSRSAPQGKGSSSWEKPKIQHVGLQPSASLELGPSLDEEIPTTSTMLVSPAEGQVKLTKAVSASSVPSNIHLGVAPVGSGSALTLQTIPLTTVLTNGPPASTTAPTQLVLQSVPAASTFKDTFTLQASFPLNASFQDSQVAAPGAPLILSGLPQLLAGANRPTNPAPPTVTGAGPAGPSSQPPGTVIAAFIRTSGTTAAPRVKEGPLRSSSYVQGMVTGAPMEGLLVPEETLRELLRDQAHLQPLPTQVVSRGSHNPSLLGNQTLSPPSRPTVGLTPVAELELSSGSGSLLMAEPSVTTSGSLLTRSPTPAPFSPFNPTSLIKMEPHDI
The next experiment addresses T3, ELK4 (Homo sapiens, UniProt P28324-2 1-405).
T3 sequence: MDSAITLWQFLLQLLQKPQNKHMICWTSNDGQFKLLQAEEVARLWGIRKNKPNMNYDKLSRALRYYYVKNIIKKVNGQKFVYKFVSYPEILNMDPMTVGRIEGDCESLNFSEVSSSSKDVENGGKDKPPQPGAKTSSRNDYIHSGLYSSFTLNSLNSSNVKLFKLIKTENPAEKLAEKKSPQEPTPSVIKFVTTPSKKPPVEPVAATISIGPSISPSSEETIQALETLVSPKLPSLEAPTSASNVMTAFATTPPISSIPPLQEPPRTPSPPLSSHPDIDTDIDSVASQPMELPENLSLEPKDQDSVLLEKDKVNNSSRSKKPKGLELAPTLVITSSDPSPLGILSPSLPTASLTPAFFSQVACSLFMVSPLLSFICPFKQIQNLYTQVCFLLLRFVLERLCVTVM
The following applies: protein: recombinant; tags: N-terminal GST; dsDNA, one strand shown. The procedure, abridged: as §1

A further experiment deals with T4, ETV2 (Homo sapiens, UniProt O00321 1-342).
T4 sequence: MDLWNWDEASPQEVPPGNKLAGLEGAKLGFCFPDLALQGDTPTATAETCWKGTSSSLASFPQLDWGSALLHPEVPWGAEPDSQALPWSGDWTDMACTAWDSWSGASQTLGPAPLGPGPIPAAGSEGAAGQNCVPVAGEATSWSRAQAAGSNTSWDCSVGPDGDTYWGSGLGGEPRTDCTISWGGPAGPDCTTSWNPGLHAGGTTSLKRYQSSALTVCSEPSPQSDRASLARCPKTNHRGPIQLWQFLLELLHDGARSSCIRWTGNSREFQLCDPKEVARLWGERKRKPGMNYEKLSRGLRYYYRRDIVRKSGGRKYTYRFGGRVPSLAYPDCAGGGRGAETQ
The settings on record: protein: recombinant; tags: N-terminal GST; dsDNA, one strand shown. In a few lines:
as §1

The target in the next experiment is T5, ELF3 (Homo sapiens, UniProt P78545 1-371).
T5 sequence: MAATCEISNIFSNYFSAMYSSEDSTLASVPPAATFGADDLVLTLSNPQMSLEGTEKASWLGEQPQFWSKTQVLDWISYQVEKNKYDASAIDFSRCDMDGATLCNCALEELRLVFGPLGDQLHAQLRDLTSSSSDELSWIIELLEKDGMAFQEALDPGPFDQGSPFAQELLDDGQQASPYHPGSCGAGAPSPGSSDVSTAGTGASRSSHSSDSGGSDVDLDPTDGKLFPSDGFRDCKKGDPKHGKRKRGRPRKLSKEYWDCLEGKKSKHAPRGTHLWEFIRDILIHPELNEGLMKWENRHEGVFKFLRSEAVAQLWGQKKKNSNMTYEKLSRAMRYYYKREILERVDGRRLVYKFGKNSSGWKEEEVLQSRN
The following applies: protein: recombinant; tags: N-terminal GST; dsDNA, one strand shown. In a few lines: as §1

The next experiment addresses CRX (Homo sapiens, UniProt O43186 1-299). The settings on record: protein: recombinant; tags: N-terminal GST; dsDNA, one strand shown. In a few lines:
as §1

A further experiment concerns the target ETV1 (Homo sapiens, UniProt P50549 1-477). The settings on record: protein: recombinant; tags: N-terminal GST; dsDNA, one strand shown. In a few lines:
as §1

A further experiment has as its target T6, ERF (Homo sapiens, UniProt P50548 1-548).
T6 sequence: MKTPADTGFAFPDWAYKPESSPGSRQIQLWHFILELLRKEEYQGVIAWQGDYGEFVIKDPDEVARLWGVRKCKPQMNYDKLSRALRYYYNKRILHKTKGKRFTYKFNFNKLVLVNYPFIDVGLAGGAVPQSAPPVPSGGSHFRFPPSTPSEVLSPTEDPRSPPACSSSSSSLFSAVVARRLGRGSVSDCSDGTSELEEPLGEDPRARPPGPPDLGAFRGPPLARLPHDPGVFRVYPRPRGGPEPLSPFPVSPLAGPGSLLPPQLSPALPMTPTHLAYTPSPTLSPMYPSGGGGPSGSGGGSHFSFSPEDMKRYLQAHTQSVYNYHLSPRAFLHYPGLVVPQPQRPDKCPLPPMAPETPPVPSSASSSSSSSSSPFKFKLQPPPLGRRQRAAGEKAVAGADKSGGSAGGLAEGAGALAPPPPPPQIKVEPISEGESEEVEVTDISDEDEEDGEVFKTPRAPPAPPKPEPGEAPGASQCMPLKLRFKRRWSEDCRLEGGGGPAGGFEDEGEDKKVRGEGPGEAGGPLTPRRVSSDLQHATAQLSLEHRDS
The settings on record: protein: recombinant; tags: N-terminal GST; dsDNA, one strand shown. The procedure, abridged: as §1

The next experiment deals with T7, ETV3L (Homo sapiens, UniProt Q6ZN32 1-361).
T7 sequence: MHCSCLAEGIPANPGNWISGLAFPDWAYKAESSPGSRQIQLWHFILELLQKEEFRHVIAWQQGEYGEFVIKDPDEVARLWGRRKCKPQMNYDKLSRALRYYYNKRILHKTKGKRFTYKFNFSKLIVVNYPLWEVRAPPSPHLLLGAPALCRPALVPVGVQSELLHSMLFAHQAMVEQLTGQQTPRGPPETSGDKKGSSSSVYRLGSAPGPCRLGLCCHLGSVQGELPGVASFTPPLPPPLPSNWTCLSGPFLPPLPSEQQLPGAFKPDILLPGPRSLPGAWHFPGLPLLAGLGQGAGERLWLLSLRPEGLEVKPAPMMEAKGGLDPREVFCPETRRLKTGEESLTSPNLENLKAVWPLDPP
The following applies: protein: recombinant; tags: N-terminal GST; dsDNA, one strand shown. The procedure, abridged:
as §1

The target of the next experiment is T8, ETS2 (Homo sapiens, UniProt P15036 1-469).
T8 sequence: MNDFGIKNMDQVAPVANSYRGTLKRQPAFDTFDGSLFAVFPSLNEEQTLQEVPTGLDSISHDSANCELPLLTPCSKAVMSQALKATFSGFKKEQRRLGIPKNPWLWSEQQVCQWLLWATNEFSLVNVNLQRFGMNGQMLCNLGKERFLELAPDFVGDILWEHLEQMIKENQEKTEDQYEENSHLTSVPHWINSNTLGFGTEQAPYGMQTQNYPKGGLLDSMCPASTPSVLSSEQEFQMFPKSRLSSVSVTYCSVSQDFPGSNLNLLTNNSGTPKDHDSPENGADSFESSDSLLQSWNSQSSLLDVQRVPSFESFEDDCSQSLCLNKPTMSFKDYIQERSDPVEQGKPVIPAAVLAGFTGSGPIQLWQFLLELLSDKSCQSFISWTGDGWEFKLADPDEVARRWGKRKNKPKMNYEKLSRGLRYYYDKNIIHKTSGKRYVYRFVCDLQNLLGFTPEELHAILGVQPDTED
The following applies: protein: recombinant; tags: N-terminal GST; dsDNA, one strand shown. The procedure, abridged: as §1

Another experiment has as its target T9, SPDEF (Homo sapiens, UniProt O95238 1-335).
T9 sequence: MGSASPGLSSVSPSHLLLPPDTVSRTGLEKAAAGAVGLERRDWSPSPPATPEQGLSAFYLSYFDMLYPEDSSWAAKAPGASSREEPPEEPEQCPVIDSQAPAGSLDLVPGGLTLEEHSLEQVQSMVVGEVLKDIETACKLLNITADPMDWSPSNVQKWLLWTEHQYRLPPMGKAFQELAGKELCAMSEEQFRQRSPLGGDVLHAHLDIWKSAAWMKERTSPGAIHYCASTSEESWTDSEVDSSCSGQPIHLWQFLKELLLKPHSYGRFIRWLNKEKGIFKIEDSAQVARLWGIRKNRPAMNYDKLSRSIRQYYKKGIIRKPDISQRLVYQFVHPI
The settings on record: protein: recombinant; tags: N-terminal GST; dsDNA, one strand shown. In a few lines: as §1

Another experiment concerns the target T10, ETV7 (Homo sapiens, UniProt Q9Y603 1-341).
T10 sequence: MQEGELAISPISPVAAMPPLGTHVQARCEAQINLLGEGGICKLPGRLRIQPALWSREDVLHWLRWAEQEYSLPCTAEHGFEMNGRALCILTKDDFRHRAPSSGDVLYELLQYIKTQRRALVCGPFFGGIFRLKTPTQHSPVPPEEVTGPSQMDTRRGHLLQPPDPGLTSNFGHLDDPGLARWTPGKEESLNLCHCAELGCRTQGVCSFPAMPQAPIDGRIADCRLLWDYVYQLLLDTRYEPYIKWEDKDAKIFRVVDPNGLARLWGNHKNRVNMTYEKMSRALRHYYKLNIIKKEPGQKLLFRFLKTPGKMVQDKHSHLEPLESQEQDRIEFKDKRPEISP
The following applies: protein: recombinant; tags: N-terminal GST; dsDNA, one strand shown. The procedure, abridged: as §1

The target in another experiment is T11, ELF5 (Homo sapiens, UniProt Q9UKW6-2 1-255).
T11 sequence: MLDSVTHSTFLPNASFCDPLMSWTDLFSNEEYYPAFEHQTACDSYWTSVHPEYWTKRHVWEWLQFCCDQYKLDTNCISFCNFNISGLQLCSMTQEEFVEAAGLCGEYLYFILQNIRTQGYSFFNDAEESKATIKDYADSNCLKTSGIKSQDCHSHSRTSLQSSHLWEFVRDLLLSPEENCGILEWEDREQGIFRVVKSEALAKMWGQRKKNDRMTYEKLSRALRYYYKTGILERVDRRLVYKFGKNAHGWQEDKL
The following applies: protein: recombinant; tags: N-terminal GST; dsDNA, one strand shown. In a few lines:
as §1

The next experiment concerns the target T12, ETV3 (Homo sapiens, UniProt P41162-2 1-143).
T12 sequence: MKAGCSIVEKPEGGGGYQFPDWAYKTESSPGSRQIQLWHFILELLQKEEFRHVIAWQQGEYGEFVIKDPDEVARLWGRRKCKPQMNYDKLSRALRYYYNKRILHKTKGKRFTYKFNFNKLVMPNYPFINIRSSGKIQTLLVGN
The settings on record: protein: recombinant; tags: N-terminal GST; dsDNA, one strand shown. The procedure, abridged: as §1

The next experiment addresses ETV6 (Homo sapiens, UniProt P41212 1-452). The settings on record: protein: recombinant; tags: N-terminal GST; dsDNA, one strand shown. The procedure, abridged: as §1

Chain of ETV6 (P41212 whole entry): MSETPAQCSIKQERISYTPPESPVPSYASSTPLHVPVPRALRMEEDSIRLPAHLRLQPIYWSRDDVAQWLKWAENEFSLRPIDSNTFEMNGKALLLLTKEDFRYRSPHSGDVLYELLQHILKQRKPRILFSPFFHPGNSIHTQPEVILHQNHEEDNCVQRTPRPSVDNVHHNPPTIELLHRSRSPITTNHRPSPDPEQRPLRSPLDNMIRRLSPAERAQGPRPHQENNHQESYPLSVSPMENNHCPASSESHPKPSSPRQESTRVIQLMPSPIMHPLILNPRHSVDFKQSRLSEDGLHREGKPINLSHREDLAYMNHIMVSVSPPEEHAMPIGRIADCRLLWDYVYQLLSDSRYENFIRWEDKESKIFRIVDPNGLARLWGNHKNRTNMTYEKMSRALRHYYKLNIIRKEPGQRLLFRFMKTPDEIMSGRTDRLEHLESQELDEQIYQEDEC
Chain of ETV1 (P50549 whole entry): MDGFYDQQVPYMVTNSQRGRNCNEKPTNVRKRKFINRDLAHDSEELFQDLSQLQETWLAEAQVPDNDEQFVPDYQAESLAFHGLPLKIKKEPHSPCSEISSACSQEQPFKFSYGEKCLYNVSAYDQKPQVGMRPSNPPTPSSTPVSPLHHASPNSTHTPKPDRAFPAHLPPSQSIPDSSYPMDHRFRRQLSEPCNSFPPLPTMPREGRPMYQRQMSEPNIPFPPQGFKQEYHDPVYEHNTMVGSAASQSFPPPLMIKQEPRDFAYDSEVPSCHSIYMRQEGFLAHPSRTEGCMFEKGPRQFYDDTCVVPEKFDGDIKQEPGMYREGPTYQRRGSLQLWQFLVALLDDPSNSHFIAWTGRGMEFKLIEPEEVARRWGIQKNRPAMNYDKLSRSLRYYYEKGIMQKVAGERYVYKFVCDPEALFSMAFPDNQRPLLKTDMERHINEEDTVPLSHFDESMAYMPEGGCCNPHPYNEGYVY
Chain of HSF1 (Q00613 whole entry): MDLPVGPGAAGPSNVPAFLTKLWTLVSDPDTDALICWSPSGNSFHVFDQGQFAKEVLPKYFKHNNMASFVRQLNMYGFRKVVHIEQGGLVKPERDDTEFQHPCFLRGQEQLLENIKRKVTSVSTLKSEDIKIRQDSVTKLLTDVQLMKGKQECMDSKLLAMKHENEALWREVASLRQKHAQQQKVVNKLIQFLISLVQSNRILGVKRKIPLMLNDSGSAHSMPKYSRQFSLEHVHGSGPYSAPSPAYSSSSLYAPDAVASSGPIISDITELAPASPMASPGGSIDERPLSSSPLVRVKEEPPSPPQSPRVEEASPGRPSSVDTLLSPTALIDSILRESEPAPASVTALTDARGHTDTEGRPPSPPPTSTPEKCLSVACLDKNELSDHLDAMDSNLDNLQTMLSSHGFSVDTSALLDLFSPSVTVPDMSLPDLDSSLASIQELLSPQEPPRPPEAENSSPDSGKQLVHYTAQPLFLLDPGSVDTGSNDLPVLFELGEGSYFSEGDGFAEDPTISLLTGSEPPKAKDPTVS
Chain of CRX (O43186 whole entry): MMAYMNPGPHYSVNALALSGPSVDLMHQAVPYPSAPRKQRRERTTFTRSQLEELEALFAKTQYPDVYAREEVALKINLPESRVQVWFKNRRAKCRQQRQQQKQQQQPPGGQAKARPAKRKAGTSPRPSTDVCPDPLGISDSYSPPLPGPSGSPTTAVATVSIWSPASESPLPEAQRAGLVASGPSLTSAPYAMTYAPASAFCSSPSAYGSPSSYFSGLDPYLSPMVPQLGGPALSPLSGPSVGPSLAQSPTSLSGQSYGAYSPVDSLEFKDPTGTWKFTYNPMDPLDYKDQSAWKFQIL

On to TGTTCC, for which the binding signal in the experiment with FEV is 1.69 fold enrichment (6-mer frequency, TF over GST control); with ETV5, 1.71 fold enrichment (6-mer frequency, TF over GST control); with HSF1, 1.85 fold enrichment (6-mer frequency, TF over GST control); in the experiment with SPIC it was 2 fold enrichment (6-mer frequency, TF over GST control); in the experiment with ELF4, 1.64 fold enrichment (6-mer frequency, TF over GST control); with ELK4 it was 1.49 fold enrichment (6-mer frequency, TF over GST control). For the same sequence, the binding signal was 1.78 fold enrichment (6-mer frequency, TF over GST control) in the experiment with ETV2; 1.6 fold enrichment (6-mer frequency, TF over GST control) with ELF3; 1.21 fold enrichment (6-mer frequency, TF over GST control) with CRX; 1.86 fold enrichment (6-mer frequency, TF over GST control) with ETV1; 1.75 fold enrichment (6-mer frequency, TF over GST control) with ERF; 1.62 fold enrichment (6-mer frequency, TF over GST control) in the experiment with ETV3L. Further, the binding signal with ETS2 was 1.75 fold enrichment (6-mer frequency, TF over GST control); with SPDEF, 2.03 fold enrichment (6-mer frequency, TF over GST control); with ETV7 it was 1.68 fold enrichment (6-mer frequency, TF over GST control); with ELF5, 2.3 fold enrichment (6-mer frequency, TF over GST control); in the experiment with ETV3, 1.85 fold enrichment (6-mer frequency, TF over GST control); with ETV6, 1.69 fold enrichment (6-mer frequency, TF over GST control).
